The nature of assay [1]: qHTS for Antimalaria activity screened against the NCATS CANVASS Library (AID 1347380). Particulars: P. falciparum Dd2 growth, SYBR Green fluorescence, 72 h; series mostly up to 57 µM. In short, it runs like this:
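Compounds are titrated over 11 concentrations onto Dd2 parasite cultures (0.3% parasitemia, 2.5% hematocrit). Growth over 72 h at 37C in low oxygen is measured as SYBR Green DNA fluorescence after lysis.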

Assay [2] in a line: Inflammasome Signaling qHTS Counterscreen: IL-1-beta AlphaLISA counterscreen against the NCATS CANVASS Library (AID 1347381). Particulars: Purified IL-1beta AlphaLISA signal interference counterscreen; series mostly up to 114 µM. Put shortly: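 Purified IL-1-beta (4 pg/well) + compound, 11-pt conc. series; acceptor beads 6 ug/mL + biotin-Ab 0.6 nM final, 1 h RT; SA-donor 24 ug/ml final, 30 min dark RT; read ex 680/em 615.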

Assay [3] is described as follows: Cytotoxicity qHTS for assessment of Hepg2 cells membrane integrity screened against the NCATS CANVASS Library (AID 1347387). Particulars: HepG2 LDH release (CytoTox-ONE) fluorescence, 5 h; series mostly up to 91.4 µM. In short, it runs like this: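 Cells were seeded at 2000 per well and left overnight to attach. Compounds were pin-transferred to give 0.59 nM - 46 uM in an 11-point series and incubated 5 hr at 37C. CytoTox-ONE reagent was added and, after 10 min at room temperature, fluorescence (ex 560, em 590 nm) was read.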
For orientation: Quantitative high-throughput screening tests each substance at several concentrations.

The nature of assay [4]: qHTS for Activators of p53 Stress Response Pathway screened against the NCATS CANVASS Library (AID 1347388). Conditions: p53RE-bla HCT-116, beta-lactamase reporter, 16 h; series mostly up to 91.4 µM. In short, it runs like this: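 Beta-lactamase reporter driven by p53 response elements in HCT-116 cells, read as the 460 nm/530 nm emission ratio after CCF4 loading, following 16 h of exposure to an 11-point series. Cell viability was measured in the same wells by CellTiter-Glo luminescence.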

A short description of assay [5]: qHTS assay for small molecule disruptors of mitochondrial membrane potential screened against the NCATS CANVASS Library (AID 1347389). Conditions: HepG2 mitochondrial membrane potential, m-MPI red/green ratio, 1.5 h; series mostly up to 91.4 µM. Put shortly:
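Mitochondrial depolarization in HepG2 cells is scored as a falling aggregate-to-monomer fluorescence ratio after 1 hr compound exposure and 30 min staining with Mito-MPS dye at 37C, each compound tested as an 11-point titration.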

Assay [6] in a line: Secretion counterscreen for inhibitors of the SERCaMP assay screened against the NCATS CANVASS Library (AID 1347390). Particulars: SH-SY5Y constitutive GLuc secretion, luminescence, 20 h; series mostly up to 152 µM. In short, it runs like this:
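Natural products are titrated in an 11-point series up to 77 uM onto SH-SY5Y-GLuc STOP cells for 20 h. Secreted reporter activity is measured as coelenterazine-driven luminescence, with Brefeldin A on each plate.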
In general terms: Counterscreens check selectivity or assay interference.

Assay [7] in a line: qHTS for activators of Nrf2/ARE signaling pathway screened against the NCATS CANVASS Library (AID 1347391). Particulars: ARE-bla HepG2, beta-lactamase reporter, 16 h; series mostly up to 91.4 µM. In short, it runs like this:
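Beta-lactamase reporter signal, read as 460 and 530 nm emission under 405 nm excitation after 2 h CCF4 loading, reflected ARE activation in HepG2 cells treated 16 h with an 11-point series.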

Assay [8] is described as follows: qHTS for activators of dead-cell proteases activity screened against the NCATS CANVASS Library (AID 1347392). Particulars: HepG2 cytotoxicity, dead-cell protease luminescence, 5 h; series mostly up to 91.4 µM. In short, it runs like this:
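Luminescent dead-cell protease readout (AAF-aminoluciferin, 15 min, room temperature) after 5 h compound treatment of HepG2 cells (2000/well, pre-attached 18 h). Eleven concentrations.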

A short description of assay [9]: Vero-766 cells viability qHTS against the NCATS CANVASS Library: Counterscreen for Zika virus inhibition assay (AID 1347394). Particulars: Vero 766 viability, CellTiter-Glo luminescence, 72 h; series mostly up to 91.4 µM. Put shortly:
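Counterscreen for toxicity: Vero 766 cells exposed 72 h to an 11-point compound series, viability by CellTiter-Glo.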

Assay [10] can be described thus: qHTS for inhibitors of Wild type Zika virus screened against the NCATS CANVASS Library (AID 1347396). Particulars: Vero cells, Zika virus CPE, CellTiter-Glo, 72 h; series mostly up to 91 µM. In short, it runs like this: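 Luminescent CellTiter Glo read-out of virus-induced cytotoxicity, 72 h post-infection, in Vero 766 cells. Compounds were tested at 11 concentrations; uninfected, vehicle-treated wells defined 100% inhibition.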

The nature of assay [11]: Viability qHTS for inhibitors of the SERCaMP assay screened against the NCATS CANVASS Library (AID 1347400). Particulars: SH-SY5Y SERCaMP cells viability, CellTiter-Glo, 48 h; series mostly up to 183 µM. In short, it runs like this:
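Seed SH-SY5Y-GLuc SERCaMP MJH297 cells at 1000 per well, incubate 4 h, add compounds across an 11-point range, incubate 48 h at 37C, then add CellTiter-Glo and read luminescence.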

Assay [12] is described as follows: Redox Reaction Profiling qHTS: Assay Interference Panel against the NCATS CANVASS Library (AID 1347401). Conditions: resazurin-DTT redox cycling, fluorescence, 15 min; series mostly up to 113 µM. Put shortly: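 Redox-cycling liability assessed as DTT-driven conversion of resazurin (5 uM, with 200 uM DTT, HEPES pH 7.3) to fluorescent resorufin. Fluorescence at 525/598 nm measured initially and after 15 min dark incubation.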

The nature of assay [13]: qHTS to identify inhibitors of the type 1 interferon - major histocompatibility complex class I in skeletal muscle: primary screen against the NCATS Pharmaceutical Collection (AID 1347407). Conditions: human skeletal muscle cells, IFN-b-induced MHC-I HiBiT luminescence, 24 h; series mostly up to 45.9 µM. Put shortly:
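A qHTS format is used: 8-point, 1:5 compound series with 46 uM top final concentration, applied alongside 4 ng/ml IFN-beta to HLA-B*08:01-HiBiT knock-in myoblasts. Luminescence is measured after 24 h treatment.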

For assay [14], the target named is Protein phosphatase 1D (Homo sapiens) (UniProt O15297). The assay can be described thus: RapidFire Mass Spectrometry qHTS Assay for Modulators of WT P53-Induced Phosphatase 1 (WIP1) (AID 1347424). Particulars: WIP1 dephosphorylation of phosphopeptide, RapidFire MS; series mostly up to 63 µM. Put shortly: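 RapidFire mass spectrometry measured dephosphorylated peptide after 5 min room-temperature reaction of 2 uM VEPPL-pS-QETFS with 10 nM WIP1 (50 mM Tris-HCl pH 7.5, 30 mM MgCl2, 0.1 mM EGTA, BSA), following 1 hr compound preincubation; 1 uM isotope-labelled product standard.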

The target is the same in assay [15]. The assay can be described thus: Rhodamine-PBP qHTS Assay for Modulators of WT P53-Induced Phosphatase 1 (WIP1) (AID 1347425). Particulars: recombinant WIP1, Rhodamine-PBP phosphate fluorescence, real-time; series mostly up to 57.5 µM. Put shortly:
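The read-out is the change in Rhodamine-PBP fluorescence (f1 - f0, ex 525/em 598 nm) as Pi is released, read each minute for 11 min. Final reaction: 5 nM WIP1, 10 uM phosphopeptide VEPPL-pS-QETFS, 10 uM Rh-PBP, 50 mM Tris-HCl pH 7.5, 30 mM MgCl2. Compound was preincubated with enzyme for 1 hour at room temperature.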

Results filed as inconclusive are left out. The source made the active and inactive calls. Calls come from the whole dose curve; as a rule, active = well fitted curve in the direction sought with a large enough effect; inconclusive = small, poorly fitted or top-dose-only effect, or another doubt; inactive = no such curve, though single readings can be large; an effect the other way counts as inactive or inconclusive.

Protein phosphatase 1D (Homo sapiens), sequence (O15297 whole entry, looked up): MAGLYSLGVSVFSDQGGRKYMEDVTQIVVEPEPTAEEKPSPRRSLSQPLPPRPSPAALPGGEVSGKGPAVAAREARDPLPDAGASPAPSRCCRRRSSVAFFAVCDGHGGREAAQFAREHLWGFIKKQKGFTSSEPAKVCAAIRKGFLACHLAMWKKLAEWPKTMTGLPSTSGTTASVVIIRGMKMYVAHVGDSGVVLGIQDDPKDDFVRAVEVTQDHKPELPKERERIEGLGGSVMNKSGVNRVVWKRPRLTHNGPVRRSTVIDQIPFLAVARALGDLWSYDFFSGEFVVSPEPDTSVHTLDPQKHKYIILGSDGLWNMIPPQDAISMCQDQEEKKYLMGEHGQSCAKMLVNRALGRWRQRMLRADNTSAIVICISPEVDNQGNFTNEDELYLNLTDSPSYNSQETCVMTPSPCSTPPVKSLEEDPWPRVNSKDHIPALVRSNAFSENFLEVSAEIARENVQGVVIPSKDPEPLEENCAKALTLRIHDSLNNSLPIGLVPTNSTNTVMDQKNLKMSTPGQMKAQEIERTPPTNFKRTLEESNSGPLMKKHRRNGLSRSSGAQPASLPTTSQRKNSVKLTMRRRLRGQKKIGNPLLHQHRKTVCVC

Take `NCCc1ccc(O)cc1`: the compound was classed as inactive in assay [1], in [2], in assay [3], in [4], in assay [5] and in assay [6]. Besides, the compound was called inactive in assay [7], in assay [8], in assay [9], in assay [10], in [11] and in assay [12].

Regarding `CCCCCCCCCC(=O)O[C@H]1CC[C@H]2[C@@H]3CCC4=CC(=O)CC[C@@H]4[C@H]3CC[C@]12C`, the Potency result in [13] and in assay [14] was “inactive” each time. For the same compound, the result in assay [15] was inactive.

As to `CCN(CC)C(=O)[C@@H]1C=C2c3cccc4[nH]cc(c34)C[C@H]2N(C)C1`, the Potency result in assay [13] and in [14] was “inactive” in each case. Also, the result in [15] was inactive.

Turning to `CCC1(CC)C(=O)C=CNC1=O`, the Potency result in assay [13] and in [14] was “inactive” each time. Moreover, the result in assay [15] was inactive.

`CC(Cc1ccccc1)N(C)Cc1ccco1` (centres undefined): the Potency result in assay [13] and in [14] was “inactive” each time. In [15], the outcome was inactive.

Turning to `CCN[C@@H](C)Cc1cccc(C(F)(F)F)c1`, the Potency entry in assay [13] and in assay [14] was “inactive” in each case. For the same compound, in assay [15], the result was inactive.

Regarding `COc1cc(CC(C)N)cc(OC)c1OC` (centres undefined), the Potency entry in assay [13] and in assay [14] was “inactive” in each case. Moreover, in assay [15], the result was inactive.

On to `CCC1(c2ccccc2)C(=O)N(COC)C(=O)N(COC)C1=O`, for which the Potency result in [13] and in [14] was “inactive” throughout. The result in [15] was inactive.

Consider `C[C@]12CC[C@@H]3c4ccc(OC(=O)N(CCCl)CCCl)cc4CC[C@H]3[C@@H]1CC[C@@H]2O`, for which the Potency result in assay [13] and in assay [14] was “inactive” in each case. Besides, the result in assay [15] was inactive.

Consider `CCN(CC)CCc1c[nH]c2ccccc12`, for which the Potency entry in assay [13] and in assay [14] was “inactive” in each case. Besides, in [15], the result was inactive.

For `C[N+]1(CCF)[C@@H]2CC[C@H]1CC(OC(=O)C(O)(c1ccccc1)c1ccccc1)C2` (some centres undefined), the Potency entry in assay [13] and in assay [14] was “inactive” throughout. For the same compound, the result in assay [15] was inactive.

In the case of `CCC(C)C(C)(COC(N)=O)COC(N)=O` (centres undefined), the Potency result in assay [13] and in [14] was “inactive” throughout. The outcome in assay [15] was inactive.

`O=C(Nc1ccc(Br)cc1)c1cc(Br)cc(Br)c1O`: in assay [13], the Potency entry was “inactive”. The Potency in assay [14] was 3.16 µM (active). The outcome in assay [15] was inactive.

In the case of `c1ccc(N2CCNCC2)cc1`, the Potency result in assay [13] and in [14] was “inactive” each time. In addition, the result in assay [15] was inactive.

As to `CNC(C)(C)Cc1ccccc1`, the Potency entry in assay [13] and in [14] was “inactive” in each case. Moreover, the result in [15] was inactive.

For `CC[N+]1(CC)CCC(OC(=O)C(O)(c2ccccc2)c2ccccc2)C1` (centres undefined), the Potency result in assay [13] and in assay [14] was “inactive” throughout. Moreover, the outcome in assay [15] was inactive.

For `C[C@]12CCC(=O)C=C1CC[C@@H]1[C@@H]2CC[C@@]2(C)[C@H]1CC[C@]2(C)O`, the Potency entry in assay [13] and in assay [14] was “inactive” in each case. For the same compound, in [15], the outcome was inactive.

Take `CC(=O)C1CCOC1=O` (centres undefined): the Potency result in [13] and in assay [14] was “inactive” in each case. Besides, the outcome in assay [15] was inactive.

On to `COc1cccc([C@@]2(O)CCCC[C@@H]2CN(C)C)c1`, for which the Potency entry in [13] and in assay [14] was “inactive” each time. Also, the result in assay [15] was inactive.

`Clc1cccc(SC2CCNCC2)n1`: the Potency result in [13] and in assay [14] was “inactive” throughout. Further, the result in assay [15] was inactive.

For the compound `c1ccc(CN2CCNCC2)cc1`, the Potency result in [13] and in assay [14] was “inactive” throughout. Besides, the outcome in [15] was inactive.

For `C[C@]12CCC(=O)C=C1CC[C@@H]1[C@@H]2CC[C@]2(C)C(=O)CC[C@@H]12`, the Potency entry in [13] and in assay [14] was “inactive” in each case. For the same compound, in assay [15], the result was inactive.

Consider `CN1CCC(O)(c2ccc(F)cc2)C(C(=O)c2ccc(F)cc2)C1` (centres undefined), for which the Potency result in assay [13] and in [14] was “inactive” each time. Besides, the result in assay [15] was inactive.

`O=C(O)c1ccc(=O)[nH]c1`: the Potency result in assay [13] and in assay [14] was “inactive” in each case. For the same compound, the result in assay [15] was inactive.

In the case of `C=CCN1C[C@H](C)N([C@H](c2ccc(C(=O)N(CC)CC)cc2)c2cccc(OC)c2)C[C@H]1C`, the Potency result in assay [13] and in assay [14] was “inactive” in each case. In addition, the result in assay [15] was inactive.

As to `CC(Cc1ccccc1)NCCn1cnc2c1c(=O)n(C)c(=O)n2C` (centres undefined), the Potency result in assay [13] and in assay [14] was “inactive” each time. Moreover, in assay [15], the outcome was inactive.

Regarding `COc1cccc(C(=O)CCN[C@@H](C)[C@H](O)c2ccccc2)c1`, the Potency entry in [13] and in assay [14] was “inactive” throughout. In addition, the result in assay [15] was inactive.

In the case of `[N-]=[N+]=CC(=O)OC[C@H](N)C(=O)O`, the Potency result in assay [13] and in [14] was “inactive” each time. Besides, the outcome in [15] was inactive.

As to `CN1C(=O)NC(=O)C(C)(C2=CCCCC2)C1=O` (centres undefined), the Potency result in assay [13] and in assay [14] was “inactive” throughout. Also, the result in assay [15] was inactive.

Consider `Oc1ccc(Cl)cc1`, for which the Potency entry in assay [13] and in assay [14] was “inactive” throughout. For the same compound, in [15], the result was inactive.

Source of the values: PubChem BioAssay (NCATS).
